According to the supplement of paper PMC4466140:

These binders were tested against AgAbp1 (assay: SPOT peptide array binding signal intensity (averaged, normalized) (arbitrary units (background-subtracted, floor 0; scale differs between SH3 domains)); higher = stronger binding of the SH3 domain to the peptide).
Protocol: (§1)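 GST-tagged SH3 domains from S. cerevisiae (Sc), A. gossypii (Ag), C. albicans (Ca) and S. pombe (Sp) were incubated at 10 ug/ml overnight at 4 C on cellulose SPOT membranes carrying 292 synthetic 15-mer peptides mined from the S. cerevisiae proteome (cysteines replaced by serines). Binding was detected with anti-GST antibody, HRP secondary and chemiluminescence, quantified with Genespotter, and reported as normalized spot intensities averaged over biological replicates.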
KTKQQKPAIPQKKSF was tested, and the “SPOT peptide array binding signal intensity” value was 2190.

Each binder was assayed against AgBbc1 in the same assay as above.
Protocol: as §1
With KTKQQKPAIPQKKSF the “SPOT peptide array binding signal intensity” value was 16.5.

What follows are binders tested against AgBem1-D1 in the same assay as above.
Protocol: as §1
For KTKQQKPAIPQKKSF, the “SPOT peptide array binding signal intensity” value was 7.

What follows are binders tested against AgBzz1-D1 in the same assay as above.
Protocol: as §1
KTKQQKPAIPQKKSF was tested, and the “SPOT peptide array binding signal intensity” value was 73.

The binders below were run against AgBzz1-D2 in the same assay as above.
Protocol: as §1
In the case of KTKQQKPAIPQKKSF, the “SPOT peptide array binding signal intensity” value is reported as 21.

Each binder was assayed against AgCyk3 in the same assay as above.
Protocol: as §1
KTKQQKPAIPQKKSF was tested, and the “SPOT peptide array binding signal intensity” value was no more than 0.

The binders below were run against AgFus1 in the same assay as above.
Protocol: as §1
For KTKQQKPAIPQKKSF, the “SPOT peptide array binding signal intensity” value was no more than 0.

What follows are binders tested against AgHof1 in the same assay as above.
Protocol: as §1
For KTKQQKPAIPQKKSF, the “SPOT peptide array binding signal intensity” value was 35.5.

What follows are binders tested against AgHse1 in the same assay as above.
Protocol: as §1
KTKQQKPAIPQKKSF was tested, and the “SPOT peptide array binding signal intensity” value was no more than 0.

Each binder was assayed against AgLsb1 in the same assay as above.
Protocol: as §1
With KTKQQKPAIPQKKSF the “SPOT peptide array binding signal intensity” value was no more than 0.

These binders were tested against AgLsb4 in the same assay as above.
Protocol: as §1
In the case of KTKQQKPAIPQKKSF, the “SPOT peptide array binding signal intensity” value is reported as 1.5.

The binders below were run against AgMyo5 in the same assay as above.
Protocol: as §1
In the case of KTKQQKPAIPQKKSF, the “SPOT peptide array binding signal intensity” value is reported as 4.

Each binder was assayed against AgNbp2 in the same assay as above.
Protocol: as §1
For KTKQQKPAIPQKKSF, the “SPOT peptide array binding signal intensity” value was 14.

The binders below were run against AgRvs167 in the same assay as above.
Protocol: as §1
For KTKQQKPAIPQKKSF, the “SPOT peptide array binding signal intensity” value was 0.333.

What follows are binders tested against AgSho1 in the same assay as above.
Protocol: as §1
With KTKQQKPAIPQKKSF the “SPOT peptide array binding signal intensity” value was no more than 0.

The binders below were run against AgSla1-D1-D2 in the same assay as above.
Protocol: as §1
KTKQQKPAIPQKKSF was tested, and the “SPOT peptide array binding signal intensity” value was 17.

The binders below were run against AgSla1-D3 in the same assay as above.
Protocol: as §1
With KTKQQKPAIPQKKSF the “SPOT peptide array binding signal intensity” value was 19.5.

Each binder was assayed against CaAbp1-D1 in the same assay as above.
Protocol: as §1
In the case of KTKQQKPAIPQKKSF, the “SPOT peptide array binding signal intensity” value is reported as 4040.

What follows are binders tested against CaAbp1-D2 in the same assay as above.
Protocol: as §1
For KTKQQKPAIPQKKSF, the “SPOT peptide array binding signal intensity” value was 6440.

The binders below were run against CaBbc1 in the same assay as above.
Protocol: as §1
In the case of KTKQQKPAIPQKKSF, the “SPOT peptide array binding signal intensity” value is reported as 149.

These binders were tested against CaBem1-D1 in the same assay as above.
Protocol: as §1
For KTKQQKPAIPQKKSF, the “SPOT peptide array binding signal intensity” value was 3.

What follows are binders tested against CaBzz1-D1 in the same assay as above.
Protocol: as §1
KTKQQKPAIPQKKSF was tested, and the “SPOT peptide array binding signal intensity” value was 742.

The binders below were run against CaBzz1-D2 in the same assay as above.
Protocol: as §1
For KTKQQKPAIPQKKSF, the “SPOT peptide array binding signal intensity” value was 584.

These binders were tested against CaCyk3 in the same assay as above.
Protocol: as §1
With KTKQQKPAIPQKKSF the “SPOT peptide array binding signal intensity” value was 2.

Each binder was assayed against CaFus1 in the same assay as above.
Protocol: as §1
For KTKQQKPAIPQKKSF, the “SPOT peptide array binding signal intensity” value was no more than 0.

Each binder was assayed against CaHof1 in the same assay as above.
Protocol: as §1
For KTKQQKPAIPQKKSF, the “SPOT peptide array binding signal intensity” value was 2.

These binders were tested against CaHse1 in the same assay as above.
Protocol: as §1
For KTKQQKPAIPQKKSF, the “SPOT peptide array binding signal intensity” value was 1.75.

Each binder was assayed against CaLsb1 in the same assay as above.
Protocol: as §1
With KTKQQKPAIPQKKSF the “SPOT peptide array binding signal intensity” value was no more than 0.

The binders below were run against CaLsb4 in the same assay as above.
Protocol: as §1
For KTKQQKPAIPQKKSF, the “SPOT peptide array binding signal intensity” value was no more than 0.

Each binder was assayed against CaMyo5 in the same assay as above.
Protocol: as §1
In the case of KTKQQKPAIPQKKSF, the “SPOT peptide array binding signal intensity” value is reported as 1.5.

These binders were tested against CaNbp2 in the same assay as above.
Protocol: as §1
For KTKQQKPAIPQKKSF, the “SPOT peptide array binding signal intensity” value was no more than 0.

What follows are binders tested against CaRvs167 in the same assay as above.
Protocol: as §1
KTKQQKPAIPQKKSF was tested, and the “SPOT peptide array binding signal intensity” value was 2.33.

The binders below were run against CaRvs167-3 in the same assay as above.
Protocol: as §1
In the case of KTKQQKPAIPQKKSF, the “SPOT peptide array binding signal intensity” value is reported as 1.5.

Each binder was assayed against CaSho1 in the same assay as above.
Protocol: as §1
KTKQQKPAIPQKKSF was tested, and the “SPOT peptide array binding signal intensity” value was no more than 0.

What follows are binders tested against CaSla1-D1-D2 in the same assay as above.
Protocol: as §1
In the case of KTKQQKPAIPQKKSF, the “SPOT peptide array binding signal intensity” value is reported as 1260.

The binders below were run against CaSla1-D3 in the same assay as above.
Protocol: as §1
In the case of KTKQQKPAIPQKKSF, the “SPOT peptide array binding signal intensity” value is reported as no more than 0.

These binders were tested against ScAbp1 in the same assay as above.
Protocol: as §1
With KTKQQKPAIPQKKSF the “SPOT peptide array binding signal intensity” value was 1480.

Each binder was assayed against ScBbc1 in the same assay as above.
Protocol: as §1
With KTKQQKPAIPQKKSF the “SPOT peptide array binding signal intensity” value was 3.

The binders below were run against ScBem1-D1 in the same assay as above.
Protocol: as §1
For KTKQQKPAIPQKKSF, the “SPOT peptide array binding signal intensity” value was 15.

The binders below were run against ScBzz1-D1 in the same assay as above.
Protocol: as §1
KTKQQKPAIPQKKSF was tested, and the “SPOT peptide array binding signal intensity” value was 37.

Each binder was assayed against ScBzz1-D2 in the same assay as above.
Protocol: as §1
With KTKQQKPAIPQKKSF the “SPOT peptide array binding signal intensity” value was 19.5.

Each binder was assayed against ScCyk3 in the same assay as above.
Protocol: as §1
KTKQQKPAIPQKKSF was tested, and the “SPOT peptide array binding signal intensity” value was no more than 0.

The binders below were run against ScFus1 in the same assay as above.
Protocol: as §1
For KTKQQKPAIPQKKSF, the “SPOT peptide array binding signal intensity” value was no more than 0.

The binders below were run against ScHof1 in the same assay as above.
Protocol: as §1
For KTKQQKPAIPQKKSF, the “SPOT peptide array binding signal intensity” value was 7.75.

What follows are binders tested against ScHse1 in the same assay as above.
Protocol: as §1
KTKQQKPAIPQKKSF was tested, and the “SPOT peptide array binding signal intensity” value was 54.5.

What follows are binders tested against ScLsb1 in the same assay as above.
Protocol: as §1
For KTKQQKPAIPQKKSF, the “SPOT peptide array binding signal intensity” value was 4.

These binders were tested against ScLsb2 in the same assay as above.
Protocol: as §1
With KTKQQKPAIPQKKSF the “SPOT peptide array binding signal intensity” value was no more than 0.

What follows are binders tested against ScLsb3 in the same assay as above.
Protocol: as §1
In the case of KTKQQKPAIPQKKSF, the “SPOT peptide array binding signal intensity” value is reported as 328.

These binders were tested against ScLsb4 in the same assay as above.
Protocol: as §1
For KTKQQKPAIPQKKSF, the “SPOT peptide array binding signal intensity” value was no more than 0.

These binders were tested against ScMyo3 in the same assay as above.
Protocol: as §1
With KTKQQKPAIPQKKSF the “SPOT peptide array binding signal intensity” value was 19.

Each binder was assayed against ScMyo5 in the same assay as above.
Protocol: as §1
With KTKQQKPAIPQKKSF the “SPOT peptide array binding signal intensity” value was 4.75.

The binders below were run against ScNbp2 in the same assay as above.
Protocol: as §1
In the case of KTKQQKPAIPQKKSF, the “SPOT peptide array binding signal intensity” value is reported as no more than 0.

Each binder was assayed against ScPex13 in the same assay as above.
Protocol: as §1
KTKQQKPAIPQKKSF was tested, and the “SPOT peptide array binding signal intensity” value was 0.75.

The binders below were run against ScRvs167 in the same assay as above.
Protocol: as §1
In the case of KTKQQKPAIPQKKSF, the “SPOT peptide array binding signal intensity” value is reported as 4.67.

The binders below were run against ScSho1 in the same assay as above.
Protocol: as §1
In the case of KTKQQKPAIPQKKSF, the “SPOT peptide array binding signal intensity” value is reported as 3.

Each binder was assayed against ScSla1-D1-D2 in the same assay as above.
Protocol: as §1
For KTKQQKPAIPQKKSF, the “SPOT peptide array binding signal intensity” value was 213.

The binders below were run against ScSla1-D3 in the same assay as above.
Protocol: as §1
With KTKQQKPAIPQKKSF the “SPOT peptide array binding signal intensity” value was 7.25.

What follows are binders tested against SpAbp1-D1 in the same assay as above.
Protocol: as §1
In the case of KTKQQKPAIPQKKSF, the “SPOT peptide array binding signal intensity” value is reported as 1420.

Each binder was assayed against SpBbc1 in the same assay as above.
Protocol: as §1
In the case of KTKQQKPAIPQKKSF, the “SPOT peptide array binding signal intensity” value is reported as 2.5.

Each binder was assayed against SpBzz1-D1 in the same assay as above.
Protocol: as §1
In the case of KTKQQKPAIPQKKSF, the “SPOT peptide array binding signal intensity” value is reported as 256.

What follows are binders tested against SpBzz1-D2 in the same assay as above.
Protocol: as §1
For KTKQQKPAIPQKKSF, the “SPOT peptide array binding signal intensity” value was 2.

Each binder was assayed against SpCyk3 in the same assay as above.
Protocol: as §1
For KTKQQKPAIPQKKSF, the “SPOT peptide array binding signal intensity” value was no more than 0.

The binders below were run against SpHof1 in the same assay as above.
Protocol: as §1
In the case of KTKQQKPAIPQKKSF, the “SPOT peptide array binding signal intensity” value is reported as 0.5.

These binders were tested against SpHof1-2 in the same assay as above.
Protocol: as §1
With KTKQQKPAIPQKKSF the “SPOT peptide array binding signal intensity” value was 5.75.

These binders were tested against SpHof1-3 in the same assay as above.
Protocol: as §1
For KTKQQKPAIPQKKSF, the “SPOT peptide array binding signal intensity” value was 134.

These binders were tested against SpHse1 in the same assay as above.
Protocol: as §1
KTKQQKPAIPQKKSF was tested, and the “SPOT peptide array binding signal intensity” value was 3.75.

These binders were tested against SpLsb1 in the same assay as above.
Protocol: as §1
KTKQQKPAIPQKKSF was tested, and the “SPOT peptide array binding signal intensity” value was 5.5.

What follows are binders tested against SpLsb4 in the same assay as above.
Protocol: as §1
KTKQQKPAIPQKKSF was tested, and the “SPOT peptide array binding signal intensity” value was 22.5.

Each binder was assayed against SpMyo1 in the same assay as above.
Protocol: as §1
For KTKQQKPAIPQKKSF, the “SPOT peptide array binding signal intensity” value was 5.

Each binder was assayed against SpNbp2 in the same assay as above.
Protocol: as §1
With KTKQQKPAIPQKKSF the “SPOT peptide array binding signal intensity” value was no more than 0.

Each binder was assayed against SpPex13 in the same assay as above.
Protocol: as §1
In the case of KTKQQKPAIPQKKSF, the “SPOT peptide array binding signal intensity” value is reported as no more than 0.

These binders were tested against SpRvs167 in the same assay as above.
Protocol: as §1
In the case of KTKQQKPAIPQKKSF, the “SPOT peptide array binding signal intensity” value is reported as 1.

These binders were tested against SpSla1-D1-D2 in the same assay as above.
Protocol: as §1
For KTKQQKPAIPQKKSF, the “SPOT peptide array binding signal intensity” value was 3.

Each binder was assayed against SpSla1-D3 in the same assay as above.
Protocol: as §1
In the case of KTKQQKPAIPQKKSF, the “SPOT peptide array binding signal intensity” value is reported as 1.
